Test results taken from PubChem BioAssay AID651871 (Sanford-Burnham Center for Chemical Genomics, 2012).

System: HL-1
Experiment: protection of cardiomyocytes from stress damage, SAR follow-up, cell-based, panel, H9c2 and HL-1, ATP luminescence, set 2 (AID 651871);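 also: cells exposed to stressor for 2 h before ATP readout; reference of the scale not given here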
Conditions: H9c2/HL-1 cardiomyocytes, 2-deoxyglucose stress, with 2-deoxyglucose, run 11, at 19.8 µM (top of the series)

Compound: COc1ccc2c(c1OC)C(=O)N1c3ccccc3C(=O)N(Cc3cccc(Cl)c3Cl)C21 (stereo unspecified)
- activity (protection/inhibition): 40%
